The results in this text go back to PMC11995724, “Antibiotic target discovery by integrated phenotypic and activity-based profiling of electrophilic fragments” (Cell chemical biology, 2025).

Screen size: about 3,200 compounds; about 110 (3.4%) showed an effect of 50% or more. What follows is part of a selection rich in strong results, with near analogues and random picks from the rest.

This assay has as its system T1, V. cholerae SAD30.
T1 construct: SAD30
Details: species or system S. aureus MSSA476 (TSB) or V. cholerae SAD30 (LB); 384-well bacterial growth screen at 25 uM, OD600 relative to DMSO control. The following applies: relative growth, OD600, LB; 25 µM; inhibitor.
With `C=CC(=O)Nc1ccccc1Sc1nncs1` [1-G04, N-[2-(1,3,4-thiadiazol-2-ylsulfanyl)phenyl]prop-2-enamide], the “% of control remaining” value came to 100.149%.

Turning to `CS(=O)(=O)N1CCc2cc(C(=O)CCl)ccc21` [10-B19, 2-chloro-1-(1-methanesulfonyl-2,3-dihydro-1H-indol-5-yl)ethan-1-one], the “% of control remaining” value is given as 18.0791%.

As for `CC(Cl)C(=O)Nc1nc(-c2ccccc2)cs1` (stereo not drawn) [6-L10, 2-chloro-N-(4-phenyl-1,3-thiazol-2-yl)propanamide], the “% of control remaining” value is listed as 85.6953%.

As to `Cn1cc(C(=O)CCl)cc1C(N)=O` [10-J06, 4-(2-chloroacetyl)-1-methyl-1H-pyrrole-2-carboxamide], the “% of control remaining” value amounted to 97.5648%.

Take `O=C(CCl)c1ccc(CC(=O)N2CCOCC2)s1` [10-H06, 2-chloro-1-{5-[2-(morpholin-4-yl)-2-oxoethyl]thiophen-2-yl}ethan-1-one]: the “% of control remaining” value turned out to be 101.305%.

As to `C[C@H]1CN(C(=O)CCl)CCN1C(=O)c1cscn1` [5-L05, 2-chloro-1-[(3S)-3-methyl-4-(1,3-thiazole-4-carbonyl)piperazin-1-yl]ethan-1-one], the “% of control remaining” value is on record as 86.0775%.

For the compound `CC(C)c1ccc(CC(=O)CCl)cc1` [10-I17, 1-chloro-3-[4-(propan-2-yl)phenyl]propan-2-one], the “% of control remaining” value was 115.644%.

Turning to `C=CC(=O)NCc1ccc(S(=O)(=O)NC2CC2)cc1` [2-P19, N-{[4-(cyclopropylsulfamoyl)phenyl]methyl}prop-2-enamide], the “% of control remaining” value turned out to be 96.8349%.

As to `Cc1cccc(-n2cc(C(=O)CCl)nn2)c1` [10-L07], the “% of control remaining” value came out at 5.299%.

In the case of `O=C(CCl)c1c[nH]c2ccccc12` [10-B05, 2-chloro-1-(1H-indol-3-yl)ethan-1-one], the “% of control remaining” value stood at 108.475%.

For the compound `CC(Cl)C(=O)Nc1c(Cl)cccc1Cl` (stereo not drawn) [4-B16, 2-chloro-N-(2,6-dichlorophenyl)propanamide], the “% of control remaining” value is on record as 102.653%.

For the compound `CS(=O)(=O)c1ccc(C(=O)CCl)cc1` [10-I13, 2-chloro-1-(4-methanesulfonylphenyl)ethan-1-one], the “% of control remaining” value stood at 0%.

As for `N#CC(=Cc1ccsc1)C(=O)Nc1ccccc1Cl` [9-O05, N-(2-chlorophenyl)-2-cyano-3-(thiophen-3-yl)prop-2-enamide], the “% of control remaining” value is 98.9123%.

Consider `C=CC(=O)Nc1ccnn1Cc1cccc(Cl)c1` [1-N14, N-{1-[(3-chlorophenyl)methyl]-1H-pyrazol-5-yl}prop-2-enamide], for which the “% of control remaining” value is 86.3592%.

For `O=C1C=CC(=O)N1c1ccccc1Sc1ccccc1` [10-K12, 1-[2-(phenylsulfanyl)phenyl]-2,5-dihydro-1H-pyrrole-2,5-dione], the “% of control remaining” value amounted to 28.0538%.

For `COC(=O)c1sccc1N1C(=O)C=CC1=O` [10-A07, methyl 3-(2,5-dioxo-2,5-dihydro-1H-pyrrol-1-yl)thiophene-2-carboxylate], the “% of control remaining” value is 26.4952%.

As to `C=CC(=O)Nc1ccc(C(N)=O)nc1OC` [1-E18, 6-methoxy-5-(prop-2-enamido)pyridine-2-carboxamide], the “% of control remaining” value turned out to be 89.6861%.

With `CC(Cl)C(=O)Nc1ccccc1[N+](=O)[O-]` (stereo not drawn) [4-G18, 2-chloro-N-(2-nitrophenyl)propanamide], the “% of control remaining” value amounted to 96.0966%.

For the compound `COc1cccc(NC(=O)C(C#N)=Cc2ccc(O)cc2)c1` [8-O17, 2-cyano-3-(4-hydroxyphenyl)-N-(3-methoxyphenyl)prop-2-enamide], the “% of control remaining” value is recorded as 71.584%.

Consider `O=C(CCl)c1ccc2c(c1)CCN(C(=O)C(F)(F)F)C2` [10-E09, 1-[6-(2-chloroacetyl)-1,2,3,4-tetrahydroisoquinolin-2-yl]-2,2,2-trifluoroethan-1-one], for which the “% of control remaining” value is recorded as 98.6558%.

Regarding `CC(Cl)C(=O)N1CCn2c(C#N)ccc2C1C` (stereo not drawn) [6-F22, 2-(2-chloropropanoyl)-1-methyl-1H,2H,3H,4H-pyrrolo[1,2-a]pyrazine-6-carbonitrile], the “% of control remaining” value was 96.0091%.

For the compound `C=CC(=O)NC1CS(=O)(=O)C1` [3-P18, N-(1,1-dioxo-1lambda6-thietan-3-yl)prop-2-enamide], the “% of control remaining” value is 112.909%.

As for `C=CC(=O)Nc1ccc(C)cc1S(=O)(=O)N1CCOCC1` [1-O13, N-[4-methyl-2-(morpholine-4-sulfonyl)phenyl]prop-2-enamide], the “% of control remaining” value is listed as 87.2945%.

On to `CC(Cl)C(=O)Nc1ccc(SC(F)F)cc1` (stereo not drawn) [4-L09, 2-chloro-N-{4-[(difluoromethyl)sulfanyl]phenyl}propanamide], for which the “% of control remaining” value is given as 88.1604%.

With `O=C(CCl)Cc1ccc(Cl)cc1Cl` [10-A15, 1-chloro-3-(2,4-dichlorophenyl)propan-2-one], the “% of control remaining” value stood at 22.1313%.

In the case of `O=C(CCl)N1C[C@@H]2C[C@H]1CN2c1ccccc1` [5-E22, 2-chloro-1-[(1S,4S)-5-phenyl-2,5-diazabicyclo[2.2.1]heptan-2-yl]ethan-1-one], the “% of control remaining” value is 106.756%.

On to `O=C(CCl)NCCc1cccc(Cl)c1` [5-O05, 2-chloro-N-[2-(3-chlorophenyl)ethyl]acetamide], for which the “% of control remaining” value is 115.33%.

As to `O=C(CCl)Cc1cccc(F)c1F` [10-K17, 1-chloro-3-(2,3-difluorophenyl)propan-2-one], the “% of control remaining” value came out at 0.1559%.

As for `C[C@@H](NC(=O)CCl)c1ccccc1` [6-O20, 2-chloro-N-[(1R)-1-phenylethyl]acetamide], the “% of control remaining” value came out at 94.0373%.

Regarding `Cc1cc(F)c(C(=O)CCl)cc1F` [10-L19, 2-chloro-1-(2,5-difluoro-4-methylphenyl)ethan-1-one], the “% of control remaining” value is 32.7294%.

As for `C=CC(=O)N1CCC(C(=O)Nc2ccc3c(c2)CCN3C(N)=O)CC1` [3-E16, 5-[1-(prop-2-enoyl)piperidine-4-amido]-2,3-dihydro-1H-indole-1-carboxamide], the “% of control remaining” value is recorded as 90.5017%.

As for `Cc1cccc(CC(=O)CCl)c1` [10-I19, 1-chloro-3-(3-methylphenyl)propan-2-one], the “% of control remaining” value came to 92.7333%.

Consider `COc1ccccc1CNC(=O)C(C)Cl` (stereo not drawn) [5-M21, 2-chloro-N-[(2-methoxyphenyl)methyl]propanamide], for which the “% of control remaining” value is 101.376%.

For the compound `O=C(O)C(c1ccccc1)N1C(=O)C=CC1=O` (stereo not drawn) [10-E21, 2-(2,5-dioxo-2,5-dihydro-1H-pyrrol-1-yl)-2-phenylacetic acid], the “% of control remaining” value is given as 103.487%.

As for `Cc1ccc(C(=O)C(C)Cl)cc1C` (stereo not drawn) [10-B20, 2-chloro-1-(3,4-dimethylphenyl)propan-1-one], the “% of control remaining” value was determined as 99.2792%.

As for `CC(Cl)C(=O)NCc1cc(-c2ccccc2)on1` (stereo not drawn) [7-A13, 2-chloro-N-[(5-phenyl-1,2-oxazol-3-yl)methyl]propanamide], the “% of control remaining” value came to 82.868%.

Regarding `CC(Cl)C(=O)Nc1ccc(Cc2nnc3ncccn23)cc1` (stereo not drawn) [7-O22, 2-chloro-N-[4-({[1,2,4]triazolo[4,3-a]pyrimidin-3-yl}methyl)phenyl]propanamide], the “% of control remaining” value amounted to 91.0623%.

Consider `O=C(CCl)c1cn(-c2ccc(F)cc2)nn1` [10-F05], for which the “% of control remaining” value is on record as 0.6234%.

For the compound `COc1ccc(OC)c(C(C)NC(=O)CCl)c1` (stereo not drawn) [4-M19, 2-chloro-N-[1-(2,5-dimethoxyphenyl)ethyl]acetamide], the “% of control remaining” value is reported as 102.48%.

Consider `Cc1ccc(NC(=O)C(C)Cl)cc1S(=O)(=O)N1CCOCC1` (stereo not drawn) [5-D22, 2-chloro-N-[4-methyl-3-(morpholine-4-sulfonyl)phenyl]propanamide], for which the “% of control remaining” value is listed as 107.429%.

With `O=C(CCl)Nc1nc2c(s1)CCc1ccccc1-2` [6-D03, 2-chloro-N-{4H,5H-naphtho[1,2-d][1,3]thiazol-2-yl}acetamide], the “% of control remaining” value amounted to 105.868%.

Turning to `C=CC(=O)NCCC(=O)N1CCCN(c2cccnn2)CC1` [2-P16, N-{3-oxo-3-[4-(pyridazin-3-yl)-1,4-diazepan-1-yl]propyl}prop-2-enamide], the “% of control remaining” value amounted to 95.7541%.

In the case of `CC(NC(=O)C(C#N)=Cc1ccco1)c1cccc(-n2cccn2)c1` (stereo not drawn) [9-J04, 2-cyano-3-(furan-2-yl)-N-{1-[3-(1H-pyrazol-1-yl)phenyl]ethyl}prop-2-enamide], the “% of control remaining” value was found to be 81.5092%.

Consider `CCC(=O)N1CCc2cc(C(=O)CCl)ccc21` [10-C22, 1-[5-(2-chloroacetyl)-2,3-dihydro-1H-indol-1-yl]propan-1-one], for which the “% of control remaining” value is given as 119.54%.

`C=CC(=O)N(CC)CC(=O)N1CC(C)(C)C1c1nccn1C` (stereo not drawn) [2-J16, N-{2-[3,3-dimethyl-2-(1-methyl-1H-imidazol-2-yl)azetidin-1-yl]-2-oxoethyl}-N-ethylprop-2-enamide]: the “% of control remaining” value amounted to 90.3503%.

As for `C=CC(=O)N1CCC(c2nc(C3CC3)no2)C1` (stereo not drawn) [2-E09, 1-[3-(3-cyclopropyl-1,2,4-oxadiazol-5-yl)pyrrolidin-1-yl]prop-2-en-1-one], the “% of control remaining” value was determined as 93.9014%.

Regarding `O=C(CCl)COc1ccc(Cl)cc1` [10-M17, 1-chloro-3-(4-chlorophenoxy)propan-2-one], the “% of control remaining” value turned out to be 11.6891%.

Turning to `COc1cc([N+](=O)[O-])ccc1NC(=O)C(C)Cl` (stereo not drawn) [4-K12, 2-chloro-N-(2-methoxy-4-nitrophenyl)propanamide], the “% of control remaining” value came to 93.5087%.

As to `O=C1C=CC(=O)N1c1ccc2ccccc2c1` [10-D07, 1-(naphthalen-2-yl)-2,5-dihydro-1H-pyrrole-2,5-dione], the “% of control remaining” value was 22.2872%.

Take `COc1ccc(NC(=O)c2ccccc2NC(=O)CCl)cc1` [4-L05, 2-(2-chloroacetamido)-N-(4-methoxyphenyl)benzamide]: the “% of control remaining” value is 109.209%.

Turning to `CC(Cl)C(=O)N1CCN(S(=O)(=O)c2ccccc2)CC1` (stereo not drawn) [6-B12, 1-[4-(benzenesulfonyl)piperazin-1-yl]-2-chloropropan-1-one], the “% of control remaining” value amounted to 88.4254%.
